# The whole screen tested about 100,000 compounds, of which about 440 (0.44%) were called active. The sample holds actives, similar compounds and a random draw of the others, so the mix is not that of the screen. Rule as the data show it: active = inhibition above about 21% (passing the limit was not always enough); inactive = the rest.
# Target: 1,4-dihydroxy-2-naphthoyl-CoA synthase (Mycobacterium tuberculosis (strain ATCC 25618 / H37Rv)) (UniProt P9WNP5)
# Experiment: M. tuberculosis MenB inhibitors, primary screen, biochemical, absorbance (AID 540299)
# Settings: MenB enzyme assay, absorbance read-out; stronger effect = higher value; concentration not given here
# 1,4-dihydroxy-2-naphthoyl-CoA synthase (Mycobacterium tuberculosis (strain ATCC 25618 / H37Rv)), sequence (P9WNP5 whole entry, looked up): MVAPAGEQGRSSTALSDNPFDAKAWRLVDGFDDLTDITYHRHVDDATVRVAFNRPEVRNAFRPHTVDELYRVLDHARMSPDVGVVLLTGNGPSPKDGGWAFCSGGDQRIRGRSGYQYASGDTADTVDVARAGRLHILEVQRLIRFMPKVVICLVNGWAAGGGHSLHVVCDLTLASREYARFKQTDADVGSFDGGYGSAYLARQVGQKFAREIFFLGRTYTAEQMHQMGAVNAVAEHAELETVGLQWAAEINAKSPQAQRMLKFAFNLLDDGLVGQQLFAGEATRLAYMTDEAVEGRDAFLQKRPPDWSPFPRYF
row,SMILES,inhibition
1,Cc1cc(NC(=O)COC(=O)C2CSC3(C)CCC(=O)N23)no1 (stereo unspecified),-17% (inactive)
2,C(=C\c1ccccc1)/CNCCCN1CCOCC1,-52.5% (inactive)
3,COC(=O)c1ccccc1S(=O)(=O)N1CCC(C(=O)OCC(=O)Nc2ccccc2F)CC1,-9.07% (inactive)
4,CCCC(=O)N1CCN(c2ccc(NC(=O)c3cccc(C)c3OC)cc2Cl)CC1,-14.8% (inactive)
5,CCCNC(=O)c1cc(C(C)C)on1,-9.37% (inactive)
6,Cc1noc2nc(C(F)(F)F)cc(C(F)(F)F)c12,-1.29% (inactive)
7,Cc1oc(-c2ccc(Cl)cc2)nc1CSCC(=O)N1CCc2ccccc21,8.32% (inactive)
8,COc1ccc(OCC(=O)N2CCC(C(N)=O)CC2)cc1,-7.08% (inactive)
9,COc1ccc(-c2noc(CC(=O)N(C(C)C)C3CCCCC3)n2)cc1,-38.9% (inactive)
10,Fc1ccc(C=Nc2ccc3c(c2)OCO3)cc1,10.6% (inactive)
11,CCOC(=O)c1[nH]cnc1C(=O)NC1CCCCC1,-17.9% (inactive)
12,Cn1nnc(C(O)CNCc2ccc(F)cc2)n1 (stereo unspecified),29.6% (active)
13,CCc1ccc2[nH]c(=O)c(CN(Cc3ccco3)C(=O)c3ccccc3)cc2c1,-39% (inactive)
14,COc1ccc(C2NNC(=S)S2)cc1 (stereo unspecified),1.67% (inactive)
15,COc1ccc(OCCNS(=O)(=O)Cc2ccccc2)cc1,-18.2% (inactive)
16,Clc1cccc(Nc2nnc(-c3ccc(Br)cc3)o2)c1,1.27% (inactive)
17,CCN1C(=O)C(C(=O)NC(C)c2ccccc2)C2CC1(C)Oc1ccccc12 (stereo unspecified),25.7% (inactive)
18,O=C(Nc1ccccc1)c1ccco1,-38.1% (inactive)
19,CC(=O)Oc1ccc(N(C(C)=O)S(=O)(=O)c2ccc(Cl)cc2)cc1,-5.01% (inactive)
20,O=C1C2N=NN(CC(=O)N(c3ccccc3)c3ccccc3)C2C(=O)N1c1ccc(Cl)cc1 (stereo unspecified),-6.55% (inactive)
21,COc1ccc(-c2noc(CNC3CCCCC3)n2)cc1,-2.19% (inactive)
22,COc1cc(S(=O)(=O)N2CCCCC2)ccc1N=Cc1c(C)[nH]n(-c2ccccc2)c1=O,-6.35% (inactive)

row,SMILES,inhibition
1,COc1ccc(Cc2nnc3n2N=C(N)CS3)cc1,8.07% (inactive)
2,CN(C)c1ccc(C=Nc2cc(Br)c3c(c2)OCCO3)cc1,7.11% (inactive)
3,COc1cc(C(=O)N2CCC(n3nnc4cc(F)ccc43)CC2)cc(OC)c1OC,-27.8% (inactive)
4,COc1ccc(N2CCN(C(=S)C3CCCCC3)CC2)cc1,1.7% (inactive)
5,CCOC(=O)CN1CCC(n2nnc3cc(C(F)(F)F)ccc32)CC1,40.1% (active)
6,CCOC(=O)c1ccc2c(c1)[nH]c(=O)c(=O)n2CC,5.07% (inactive)
7,Oc1ccc(-n2cccc2)cc1,-10.9% (inactive)
8,O=C(Cn1cnc2ccccc2c1=O)NCCSCc1ccco1,-21.3% (inactive)
9,COc1ccc(-c2nc3sc(-c4ccc(OC)cc4)nc3s2)cc1,26.2% (active)
10,O=c1c(O)coc(CO)c1C(Nc1ccccn1)c1ccccc1O (stereo unspecified),-8.94% (inactive)
11,O=S1(=O)CCC(S(=O)(=O)NC2CCCC2)C1 (stereo unspecified),-11% (inactive)
12,CC(C)c1ccc(-c2noc(C3CCCN(S(C)(=O)=O)C3)n2)cc1 (stereo unspecified),29.2% (active)
13,Cc1cccc(C(=O)Nc2ccc(NC(=O)c3ccco3)cc2)c1,-25.7% (inactive)
14,CCOc1ccc(CN(C)C(C)c2nnc(-c3ccc(C)cc3)o2)cc1 (stereo unspecified),-8.7% (inactive)
15,CC1CC(Nc2ncnc3c2cnn3C)CC(C)(C)C1 (stereo unspecified),-4.06% (inactive)
16,CC1CCCCN1CC(=O)Nc1cc(C(C)(C)C)nn1-c1ccccc1 (stereo unspecified),7.46% (inactive)
17,CCN(CC)Cc1cc(C(=O)O)co1,31.6% (active)
18,Oc1ccc(-c2cccc(-c3ccc(O)cc3)c2)cc1,-21.5% (inactive)
19,Cc1cccc(/N=c2\scc(-c3ccco3)n2-c2ccccc2)n1,-26.2% (inactive)
20,CCCCC#Cc1cncc(C(=O)O)c1,-22.8% (inactive)
21,S=C(NC1CCCCC1)NN1CCOCC1,-1.62% (inactive)
22,CNCC(O)CN1CCN(c2ccccc2OC)CC1 (stereo unspecified),-10.5% (inactive)

row,SMILES,inhibition
1,CCC(=O)Nc1cc(NC(=O)c2ccco2)ccc1C,3.59% (inactive)
2,CCc1ccc(N/N=C(\C#N)C(=O)N2CCN(C)CC2)cc1,-139% (inactive)
3,CN1C(=O)CS/C1=C\C(=O)c1cccs1,-16.1% (inactive)
4,O=C(CC(NCCc1ccc(Cl)cc1)C(=O)O)c1ccc(Br)cc1 (stereo unspecified),-5.44% (inactive)
5,CCSc1nnc(C2CCN(CC(=O)Nc3ccc(N4CCCCCC4)cc3)CC2)n1C,-53.3% (inactive)
6,CC(Sc1nnc(COc2ccccc2)n1-c1ccccc1)C(=O)O (stereo unspecified),44.3% (active)
7,O=C(OCc1ccc(-c2cc(C(F)(F)F)cc(C(F)(F)F)c2)o1)c1ccc2c(c1)CCO2,-6.53% (inactive)
8,COc1ccc(OCCOc2cccc(N)c2)cc1,-98.6% (inactive)
9,CN1C(=O)c2cccc(NC(=O)c3ccccc3)c2C1=O,-46.4% (inactive)
10,CCN1C(=O)C2C(c3cccs3)NC(C)(C(=O)OC)C2C1=O (stereo unspecified),15.1% (inactive)
11,O=C1NC(c2cccc(F)c2)=N/C1=C/c1cc2c(cc1Cl)OCO2,-89% (inactive)
12,Cc1ccc(Cn2c(=O)c3ccccc3n3c(SCC(=O)N(C(C)C)C(C)C)nnc23)cc1,-3.38% (inactive)
13,CCNS(=O)(=O)c1ccc(-c2cc(C)no2)s1,-3.52% (inactive)
14,COC(=O)c1c(NC(=O)CCN2CCOCC2)sc2c1CCCC2,-12.6% (inactive)
15,O=C(c1nc(-c2ccc(Cl)cc2)n2c1CCCCC2)N1CCCCCC1,-18.8% (inactive)
16,O=C(O)C1CC=CCC1C(=O)NCCc1ccccc1 (stereo unspecified),36% (active)
17,N#CSc1ccc(N2CCCCC2)cc1,-10.6% (inactive)
18,CC(=O)N(Cc1cc2ccccc2[nH]c1=O)c1ccccc1,-11.4% (inactive)
19,COc1ccc(C(=O)OCc2ccccn2)cc1,-2.18% (inactive)
20,CCCC1(C(=O)OC)NC(c2ccco2)C2C(=O)N(C)C(=O)C21 (stereo unspecified),29.6% (active)
21,CC(Sc1nnnn1C)C(=O)C12CC3CC(CC(C3)C1)C2 (stereo unspecified),-36% (inactive)
22,O=C(CCn1c(=O)c2cccn2c2ccc(F)cc21)NC1CCCCC1,-14.7% (inactive)
